In PubChem BioAssay AID1159580 (chemical genetic matrix, 2015):
Out of some 5,500 compounds screened, about 2,000 (36%) were called active. Not shown: some 18% with an inconclusive outcome. Rule as the data show it: active = normalized growth mostly below about 0.91 (no sharp cut-off); inconclusive = no clear call, values can overlap the other calls; inactive = mostly above about 0.92. This is one part of the list.

Experiment: chemical genetic growth profiling, strain panel (AID 1159580);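 also: tested at 20 µM; growth read once vehicle control cultures reached saturation at 30 °C; 1 = growth at the plate median or of vehicle wells; lower values mean less growth of the strain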
Conditions: growth OD
[1] = S. cerevisiae deletion strains, locus YDR150W, strain NUM1, hits give low values
[2] = S. cerevisiae deletion strains, locus YJR075W, strain HOC1, hits give low values
[3] = S. cerevisiae deletion strains, locus YNL153C, strain GIM3, hits give low values
[4] = S. cerevisiae deletion strains, locus YDL101C, strain DUN1, hits give low values
[5] = S. cerevisiae deletion strains, locus YHR030C, strain SLT2, hits give low values

Measured: normalized growth

COc1ccc(C(=O)NCc2cccnc2)cc1C(=O)NCc1cccnc1
inactive: S. cerevisiae deletion strains, locus YAL040C, strain CLN3, hits give low values 0.994 | S. cerevisiae deletion strains, locus YCL061C, strain MRC1 (second series), hits give low values 1.01 | [1] 1 | S. cerevisiae deletion strains, locus YDR363W, strain ESC2, hits give low values 1 | S. cerevisiae deletion strains, locus YER002W, strain NOP16, hits give low values 0.997 | [2] 1.02 | S. cerevisiae deletion strains, locus YMR307W, strain GAS1, hits give low values 1.01 | S. cerevisiae deletion strains, locus YNL128W, strain TEP1, hits give low values 1.01 | [3] 1.02 | S. cerevisiae deletion strains, locus YNL175C, strain NOP13, hits give low values 1.02 | S. cerevisiae deletion strains, locus YNL197C, strain WHI3, hits give low values 1.04 | S. cerevisiae deletion strains, locus YNL224C, strain SQS1, hits give low values 1 | S. cerevisiae deletion strains, locus YOR083W, strain WHI5 (second series), hits give low values 1.02

Cc1cccc(NC(=S)NCc2ccncc2)c1
inactive: S. cerevisiae deletion strains, locus YAL013W, strain DEP1, hits give low values 1 | S. cerevisiae deletion strains, locus YBR229C, strain ROT2, hits give low values 1 | [4] 0.988 | [1] 1 | S. cerevisiae deletion strains, locus YEL061C, strain CIN8, hits give low values 1.01 | S. cerevisiae deletion strains, locus YGR078C, strain PAC10, hits give low values 1.01 | S. cerevisiae deletion strains, locus YGR229C, strain SMI1, hits give low values 0.992 | [5] 0.857 | S. cerevisiae deletion strains, locus YHR087W, strain rtc3, hits give low values 0.99 | S. cerevisiae deletion strains, locus YJL187C, strain SWE1, hits give low values 1.02 | S. cerevisiae deletion strains, locus YJR043C, strain POL32, hits give low values 1 | [2] 0.987 | S. cerevisiae deletion strains, locus YLR039C, strain RIC1, hits give low values 1.01 | S. cerevisiae deletion strains, locus YLR058C, strain SHM2 (second series), hits give low values 1.01 | S. cerevisiae deletion strains, locus YLR085C, strain ARP6, hits give low values 0.88 | S. cerevisiae deletion strains, locus YLR262C, strain YPT6, hits give low values 1.01 | S. cerevisiae deletion strains, locus YML094W, strain GIM5, hits give low values 0.974 | S. cerevisiae deletion strains, locus YMR219W, strain ESC1, hits give low values 1.01 | S. cerevisiae deletion strains, locus YMR263W, strain SAP30, hits give low values 0.981 | [3] 0.993 | S. cerevisiae deletion strains, locus YNL298W, strain CLA4 (second series), hits give low values 1.01 | S. cerevisiae deletion strains, locus YNL322C, strain KRE1, hits give low values 1.01 | S. cerevisiae deletion strains, locus YNR030W, strain Alg12, hits give low values 1.03 | S. cerevisiae deletion strains, locus YPL055C, strain LGE1, hits give low values 1.03 | S. cerevisiae deletion strains, locus YPL241C, strain CIN2, hits give low values 0.998 | S. cerevisiae deletion strains, locus YPR135W, strain CTF4, hits give low values 0.928 | S. cerevisiae strains, strain wild type, hits give low values 0.997

O=S(=O)(NC(=S)Nc1ccc(Cl)c(Cl)c1)c1ccccc1
inactive: S. cerevisiae deletion strains, locus YAR019C, strain CDC15, hits give low values 1.01 | S. cerevisiae deletion strains, locus YBL105C, strain PKC1, hits give low values 1.01 | S. cerevisiae deletion strains, locus YBR135W, strain CKS1, hits give low values 0.997 | S. cerevisiae deletion strains, locus YBR136W, strain MEC1, hits give low values 1 | S. cerevisiae deletion strains, locus YBR160W, strain CDC28, hits give low values 1 | S. cerevisiae deletion strains, locus YDL017W, strain CDC7, hits give low values 1.01 | S. cerevisiae deletion strains, locus YDL028C, strain MPS1, hits give low values 1 | [4] 1.01 | S. cerevisiae deletion strains, locus YDL108W, strain KIN28, hits give low values 1 | S. cerevisiae deletion strains, locus YDL132W, strain cdc53, hits give low values 0.993 | S. cerevisiae deletion strains, locus YDL214C, strain PRR2, hits give low values 1.02 | S. cerevisiae deletion strains, locus YDR052C, strain DBF4, hits give low values 1.01 | S. cerevisiae deletion strains, locus YDR054C, strain cdc34, hits give low values 1.01 | S. cerevisiae deletion strains, locus YDR226W, strain ADK1, hits give low values 0.991 | S. cerevisiae deletion strains, locus YDR477W, strain SNF1, hits give low values 1.02 | S. cerevisiae deletion strains, locus YER123W, strain YCK3, hits give low values 1 | S. cerevisiae deletion strains, locus YER133W, strain GLC7, hits give low values 1.01 | S. cerevisiae deletion strains, locus YFL009W, strain cdc4, hits give low values 1.01 | S. cerevisiae deletion strains, locus YFL029C, strain CAK1, hits give low values 1 | S. cerevisiae deletion strains, locus YFR003C, strain YPI1, hits give low values 1 | S. cerevisiae deletion strains, locus YFR019W, strain FAB1, hits give low values 1 | S. cerevisiae deletion strains, locus YFR028C, strain CDC14, hits give low values 1 | S. cerevisiae deletion strains, locus YGR040W, strain KSS1, hits give low values 1.01 | S. cerevisiae deletion strains, locus YGR052W, strain FMP48, hits give low values 1.12 | S. cerevisiae deletion strains, locus YGR092W, strain DBF2, hits give low values 0.988 | [5] 1.1 | S. cerevisiae deletion strains, locus YHR079C, strain IRE1, hits give low values 1 | S. cerevisiae deletion strains, locus YHR082C, strain KSP1, hits give low values 1.09 | S. cerevisiae deletion strains, locus YHR205W, strain SCH9, hits give low values 0.995 | S. cerevisiae deletion strains, locus YIL147C, strain SLN1, hits give low values 1 | S. cerevisiae deletion strains, locus YJL095W, strain BCK1, hits give low values 1.05 | S. cerevisiae deletion strains, locus YJL128C, strain PBS2, hits give low values 0.995 | S. cerevisiae deletion strains, locus YJL157C, strain FAR1, hits give low values 1.01 | S. cerevisiae deletion strains, locus YJR016C, strain ILV3, hits give low values 0.995 | S. cerevisiae deletion strains, locus YJR066W, strain TOR1 (second series), hits give low values 0.992 | S. cerevisiae deletion strains, locus YJR066W, strain TOR1, hits give low values 1.13 | S. cerevisiae deletion strains, locus YKL048C, strain ELM1, hits give low values 1.02 | S. cerevisiae deletion strains, locus YKL067W, strain YNK1, hits give low values 0.995 | S. cerevisiae deletion strains, locus YKL101W, strain HSL1, hits give low values 1 | S. cerevisiae deletion strains, locus YKL193C, strain SDS22, hits give low values 1 | S. cerevisiae deletion strains, locus YKL203C, strain TOR2, hits give low values 1.07 | S. cerevisiae deletion strains, locus YLR113W, strain HOG1, hits give low values 1.03 | S. cerevisiae deletion strains, locus YLR133W, strain CKI1, hits give low values 1.01 | S. cerevisiae deletion strains, locus YLR403W, strain SFP1, hits give low values 1.02 | S. cerevisiae deletion strains, locus YML070W, strain DAK1, hits give low values 0.999 | S. cerevisiae deletion strains, locus YMR001C, strain CDC5, hits give low values 1 | S. cerevisiae deletion strains, locus YMR205C, strain PFK2 (second series), hits give low values 1 | S. cerevisiae deletion strains, locus YMR277W, strain FCP1, hits give low values 1 | S. cerevisiae deletion strains, locus YNL006W, strain LST8, hits give low values 0.984 | S. cerevisiae deletion strains, locus YNL020C, strain ARK1, hits give low values 1 | S. cerevisiae deletion strains, locus YNL161W, strain CBK1, hits give low values 0.996 | S. cerevisiae deletion strains, locus YNL183C, strain NPR1, hits give low values 0.986 | S. cerevisiae deletion strains, locus YNL207W, strain RIO2, hits give low values 1.01 | S. cerevisiae deletion strains, locus YNL222W, strain SSU72, hits give low values 0.995 | S. cerevisiae deletion strains, locus YNL307C, strain MCK1 (second series), hits give low values 0.987 | S. cerevisiae deletion strains, locus YOL078W, strain AVO1, hits give low values 1 | S. cerevisiae deletion strains, locus YOL136C, strain PFK27, hits give low values 1 | S. cerevisiae deletion strains, locus YOR061W, strain CKA2, hits give low values 1.02 | S. cerevisiae deletion strains, locus YOR119C, strain RIO1, hits give low values 1.13 | S. cerevisiae deletion strains, locus YOR231W, strain MKK1, hits give low values 1.02 | S. cerevisiae deletion strains, locus YOR329C, strain SCD5, hits give low values 1.01 | S. cerevisiae deletion strains, locus YPL031C, strain PHO85, hits give low values 1.02 | S. cerevisiae deletion strains, locus YPL153C, strain RAD53, hits give low values 1 | S. cerevisiae deletion strains, locus YPL204W, strain HRR25, hits give low values 0.999 | S. cerevisiae deletion strains, locus YPL209C, strain IPL1, hits give low values 0.996 | S. cerevisiae deletion strains, locus YPL256C, strain CLN2, hits give low values 1.01 | S. cerevisiae deletion strains, locus YPR025C, strain CCL1, hits give low values 0.998 | S. cerevisiae deletion strains, locus YPR106W, strain ISR1, hits give low values 1.01 | S. cerevisiae deletion strains, locus YPR111W, strain DBF20, hits give low values 0.994 | S. cerevisiae deletion strains, strain NNK1, hits give low values 1 | S. cerevisiae deletion strains, strain TSCII, hits give low values 0.999
